# Source: the supplement of paper PMC10849652
# The full data set covers some 8,800 targets. This sample favours those with a hit. About 0.5% of all pairs of compound and target were hits.
# Compound: C1=CC=C(C=C1)[C@H](COC2=CC3=C(C=C2)NC(=O)N3)NC(=O)C4=CC=CN(C4=O)CC5=CC(=C(C=C5)F)F
# Experiment: log2 fold change, soluble protein after heating vs DMSO (PISA); higher = thermal stabilisation; K562 lysate, 10 uM; active = over 0.2 and 3.5 SD of the protein, either way, in both replicates (recomputed)
# Summary of the method: (§1)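 K562 pellets were dounce-homogenised in PBS pH 7.4 with 1 mM MgCl2, and the crude extract at 1 mg/mL protein was treated with 10 μM compound for 30 min. Aliquots were heated for 3 min across 48°C-58°C, pooled, and brought to 0.5% NP-40 at 4°C; soluble protein was the supernatant after 21,000xg for 90 min. Soluble protein was quantified by TMTpro 16plex LC-MS/MS with channel sums equalised, and reported as log2 fold change in thermal stability against DMSO controls, with values from duplicates.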
# Sequence of UniProt O95819 (O95819 whole entry, looked up): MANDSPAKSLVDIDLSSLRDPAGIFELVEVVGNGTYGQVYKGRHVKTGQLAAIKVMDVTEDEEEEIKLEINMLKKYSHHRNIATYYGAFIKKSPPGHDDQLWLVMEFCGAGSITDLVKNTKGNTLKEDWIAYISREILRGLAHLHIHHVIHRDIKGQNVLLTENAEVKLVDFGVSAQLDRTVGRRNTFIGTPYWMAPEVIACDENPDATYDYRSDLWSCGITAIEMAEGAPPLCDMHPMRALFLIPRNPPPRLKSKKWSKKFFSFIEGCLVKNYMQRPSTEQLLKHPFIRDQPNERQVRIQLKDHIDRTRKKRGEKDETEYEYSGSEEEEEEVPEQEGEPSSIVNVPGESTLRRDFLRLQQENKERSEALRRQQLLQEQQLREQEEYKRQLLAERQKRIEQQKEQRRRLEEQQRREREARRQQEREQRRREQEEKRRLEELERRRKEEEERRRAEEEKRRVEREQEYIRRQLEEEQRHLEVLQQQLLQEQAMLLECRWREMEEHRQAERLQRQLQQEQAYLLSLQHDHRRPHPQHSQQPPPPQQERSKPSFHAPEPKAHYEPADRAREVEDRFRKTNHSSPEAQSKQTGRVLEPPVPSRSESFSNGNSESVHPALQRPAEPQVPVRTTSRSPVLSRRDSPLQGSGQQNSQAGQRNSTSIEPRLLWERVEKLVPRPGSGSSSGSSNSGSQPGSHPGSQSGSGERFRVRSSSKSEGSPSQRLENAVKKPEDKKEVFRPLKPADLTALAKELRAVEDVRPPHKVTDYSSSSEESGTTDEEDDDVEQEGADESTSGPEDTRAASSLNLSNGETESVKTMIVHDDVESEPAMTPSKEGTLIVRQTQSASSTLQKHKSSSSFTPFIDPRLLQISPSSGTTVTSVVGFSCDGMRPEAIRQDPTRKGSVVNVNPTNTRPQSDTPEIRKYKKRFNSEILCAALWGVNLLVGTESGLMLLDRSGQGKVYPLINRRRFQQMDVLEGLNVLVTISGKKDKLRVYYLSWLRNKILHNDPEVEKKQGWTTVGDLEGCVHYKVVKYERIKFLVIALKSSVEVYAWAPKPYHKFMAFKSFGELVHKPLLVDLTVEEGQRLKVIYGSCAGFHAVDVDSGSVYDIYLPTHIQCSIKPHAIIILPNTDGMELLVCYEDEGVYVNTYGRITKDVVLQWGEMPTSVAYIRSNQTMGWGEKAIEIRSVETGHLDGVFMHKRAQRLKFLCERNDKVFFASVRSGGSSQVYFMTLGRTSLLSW
# Sequence of UniProt Q9NWR8 (Q9NWR8 whole entry, looked up): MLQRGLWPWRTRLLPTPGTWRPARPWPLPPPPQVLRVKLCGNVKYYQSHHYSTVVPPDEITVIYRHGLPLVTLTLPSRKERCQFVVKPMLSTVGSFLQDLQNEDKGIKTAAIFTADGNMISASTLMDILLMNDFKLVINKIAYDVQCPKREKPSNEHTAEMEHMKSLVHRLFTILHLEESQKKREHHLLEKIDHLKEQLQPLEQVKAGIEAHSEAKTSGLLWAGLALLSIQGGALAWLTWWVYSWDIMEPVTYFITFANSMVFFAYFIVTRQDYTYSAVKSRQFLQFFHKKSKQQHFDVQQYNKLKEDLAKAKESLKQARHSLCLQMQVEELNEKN
# Sequence of UniProt P52732 (P52732 whole entry, looked up): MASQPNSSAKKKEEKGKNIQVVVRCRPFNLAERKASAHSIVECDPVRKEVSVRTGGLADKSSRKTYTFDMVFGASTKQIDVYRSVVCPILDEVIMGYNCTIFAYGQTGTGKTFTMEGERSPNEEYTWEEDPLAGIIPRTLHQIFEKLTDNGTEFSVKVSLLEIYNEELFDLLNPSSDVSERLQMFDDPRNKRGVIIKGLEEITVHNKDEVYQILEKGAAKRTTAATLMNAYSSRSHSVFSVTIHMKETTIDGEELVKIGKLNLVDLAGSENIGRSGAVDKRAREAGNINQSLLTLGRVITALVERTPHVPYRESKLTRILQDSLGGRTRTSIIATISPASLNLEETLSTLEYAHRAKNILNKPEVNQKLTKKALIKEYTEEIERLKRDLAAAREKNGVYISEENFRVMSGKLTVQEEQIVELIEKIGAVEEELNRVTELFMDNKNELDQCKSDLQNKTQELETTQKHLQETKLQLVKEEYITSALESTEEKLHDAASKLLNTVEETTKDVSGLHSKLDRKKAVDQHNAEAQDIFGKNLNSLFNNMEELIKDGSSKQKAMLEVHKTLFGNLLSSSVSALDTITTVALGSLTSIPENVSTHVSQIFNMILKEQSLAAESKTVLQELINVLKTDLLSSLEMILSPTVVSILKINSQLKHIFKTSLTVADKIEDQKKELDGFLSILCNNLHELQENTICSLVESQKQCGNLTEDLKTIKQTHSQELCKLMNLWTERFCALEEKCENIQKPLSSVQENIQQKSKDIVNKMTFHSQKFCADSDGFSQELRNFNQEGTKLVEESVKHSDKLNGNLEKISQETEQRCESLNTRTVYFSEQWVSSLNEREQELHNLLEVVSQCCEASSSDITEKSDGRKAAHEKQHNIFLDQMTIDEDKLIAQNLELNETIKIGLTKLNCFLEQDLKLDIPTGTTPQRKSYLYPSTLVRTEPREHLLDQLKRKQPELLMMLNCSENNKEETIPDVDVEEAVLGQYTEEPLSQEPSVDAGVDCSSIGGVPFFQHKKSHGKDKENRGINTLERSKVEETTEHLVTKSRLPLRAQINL
# Sequence of UniProt Q71SY5 (Q71SY5 whole entry, looked up): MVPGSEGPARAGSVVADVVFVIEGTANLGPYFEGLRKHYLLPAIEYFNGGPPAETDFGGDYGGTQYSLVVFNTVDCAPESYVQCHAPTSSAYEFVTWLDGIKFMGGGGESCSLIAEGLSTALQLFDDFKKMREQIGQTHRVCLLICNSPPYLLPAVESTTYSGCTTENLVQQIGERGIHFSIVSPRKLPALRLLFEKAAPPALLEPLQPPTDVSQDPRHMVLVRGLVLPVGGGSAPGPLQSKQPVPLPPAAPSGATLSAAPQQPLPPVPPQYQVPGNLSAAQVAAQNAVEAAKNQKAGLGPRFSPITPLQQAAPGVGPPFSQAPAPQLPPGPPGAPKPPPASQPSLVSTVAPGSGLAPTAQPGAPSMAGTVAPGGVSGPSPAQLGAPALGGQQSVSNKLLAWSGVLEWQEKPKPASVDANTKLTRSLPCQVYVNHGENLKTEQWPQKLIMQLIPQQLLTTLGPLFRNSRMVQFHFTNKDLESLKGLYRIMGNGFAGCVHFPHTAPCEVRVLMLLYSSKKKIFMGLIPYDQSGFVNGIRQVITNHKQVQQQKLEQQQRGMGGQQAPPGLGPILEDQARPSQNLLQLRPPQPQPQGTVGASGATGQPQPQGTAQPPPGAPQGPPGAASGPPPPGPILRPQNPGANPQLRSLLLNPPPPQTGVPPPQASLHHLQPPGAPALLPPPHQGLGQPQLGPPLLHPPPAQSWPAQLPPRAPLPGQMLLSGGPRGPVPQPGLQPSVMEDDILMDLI
# Sequence of UniProt Q96IZ6 (Q96IZ6 whole entry, looked up): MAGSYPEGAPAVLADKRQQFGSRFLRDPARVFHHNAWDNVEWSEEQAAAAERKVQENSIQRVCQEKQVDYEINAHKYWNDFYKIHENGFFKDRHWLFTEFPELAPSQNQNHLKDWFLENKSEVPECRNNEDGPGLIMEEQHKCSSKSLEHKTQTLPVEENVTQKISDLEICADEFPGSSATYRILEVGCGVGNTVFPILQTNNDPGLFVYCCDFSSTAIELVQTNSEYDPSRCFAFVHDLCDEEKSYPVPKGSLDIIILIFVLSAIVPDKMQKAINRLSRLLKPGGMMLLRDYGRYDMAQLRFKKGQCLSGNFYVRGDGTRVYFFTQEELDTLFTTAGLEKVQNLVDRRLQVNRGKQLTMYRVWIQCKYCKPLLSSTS
# Sequence of UniProt Q8WXB1 (Q8WXB1 whole entry, looked up): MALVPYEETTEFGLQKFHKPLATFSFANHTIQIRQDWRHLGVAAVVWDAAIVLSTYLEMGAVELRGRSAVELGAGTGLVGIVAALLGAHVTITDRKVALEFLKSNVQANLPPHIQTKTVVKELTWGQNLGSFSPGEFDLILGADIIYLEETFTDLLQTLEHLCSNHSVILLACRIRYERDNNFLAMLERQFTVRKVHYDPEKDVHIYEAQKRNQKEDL
# Sequence of UniProt Q9Y2E5 (Q9Y2E5 whole entry, looked up): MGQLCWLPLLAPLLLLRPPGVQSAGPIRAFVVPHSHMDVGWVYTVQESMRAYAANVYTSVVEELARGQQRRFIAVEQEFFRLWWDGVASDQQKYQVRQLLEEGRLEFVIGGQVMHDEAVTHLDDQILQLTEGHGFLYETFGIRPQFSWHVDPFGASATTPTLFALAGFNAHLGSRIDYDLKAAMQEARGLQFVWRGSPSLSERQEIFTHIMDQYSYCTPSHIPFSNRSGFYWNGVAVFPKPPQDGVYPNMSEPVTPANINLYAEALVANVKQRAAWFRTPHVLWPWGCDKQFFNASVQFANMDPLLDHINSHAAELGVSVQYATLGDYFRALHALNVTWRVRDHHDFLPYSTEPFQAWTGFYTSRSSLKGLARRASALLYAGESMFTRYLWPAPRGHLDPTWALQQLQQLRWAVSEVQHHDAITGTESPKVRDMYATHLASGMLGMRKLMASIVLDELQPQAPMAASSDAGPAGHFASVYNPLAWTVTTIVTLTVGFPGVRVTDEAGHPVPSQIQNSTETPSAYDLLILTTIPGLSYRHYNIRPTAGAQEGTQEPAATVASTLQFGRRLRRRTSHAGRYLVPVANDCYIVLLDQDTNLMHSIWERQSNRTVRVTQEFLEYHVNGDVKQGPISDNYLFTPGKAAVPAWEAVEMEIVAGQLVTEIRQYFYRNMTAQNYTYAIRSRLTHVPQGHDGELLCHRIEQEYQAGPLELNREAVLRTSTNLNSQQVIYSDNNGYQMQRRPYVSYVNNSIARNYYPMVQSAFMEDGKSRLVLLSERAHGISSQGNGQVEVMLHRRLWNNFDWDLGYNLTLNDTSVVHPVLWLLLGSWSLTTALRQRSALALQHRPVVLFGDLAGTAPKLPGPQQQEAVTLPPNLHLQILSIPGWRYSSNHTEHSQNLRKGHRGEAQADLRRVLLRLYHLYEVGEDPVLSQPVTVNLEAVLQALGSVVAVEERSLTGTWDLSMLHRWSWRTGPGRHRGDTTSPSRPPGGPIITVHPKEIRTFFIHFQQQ
row,Target,log2 fold change
1,MED25 isoform 3 (UniProt Q71SY5),-0.069 (inactive)
2,KIF11 (UniProt P52732),0.008 (inactive)
3,MCUB (UniProt Q9NWR8),0.097 (inactive)
4,MAN2B2 (UniProt Q9Y2E5),0.087 (inactive)
5,LRWD1 (UniProt Q9UFC0),-0.027 (inactive)
6,MRPL30 isoform 2 (UniProt Q8TCC3),0.086 (inactive)
7,MRPL27 (UniProt Q9P0M9),0.002 (inactive)
8,METTL2A (UniProt Q96IZ6),0.003 (inactive)
9,LY6E (UniProt Q16553),-0.031 (inactive)
10,MAP4K4 isoform 6 (UniProt O95819),0.076 (inactive)
11,MEGF8 (UniProt Q7Z7M0),0.023 (inactive)
12,MDM2 isoform 11 (UniProt Q00987),0.109 (inactive)
13,KIF21A (UniProt H0YI78),0.128 (inactive)
14,MME (UniProt P08473),-0.152 (inactive)
15,METTL21A (UniProt Q8WXB1),0.048 (inactive)
16,LEPROT (UniProt O15243),0.049 (inactive)

# Compound: CC1=C(SC2=C1C(=N[C@H](C3=NN=C(N32)C)CC(=O)N)C4=CC=C(C=C4)Cl)C
# Experiment: as above
# Summary of the method: as §1
row,Target,log2 fold change
1,MED25 isoform 3 (UniProt Q71SY5),0.026 (inactive)
2,KIF11 (UniProt P52732),-0.001 (inactive)
3,MCUB (UniProt Q9NWR8),-0.171 (inactive)
4,MAN2B2 (UniProt Q9Y2E5),0.086 (inactive)
5,LRWD1 (UniProt Q9UFC0),0.044 (inactive)
6,MRPL30 isoform 2 (UniProt Q8TCC3),-0.056 (inactive)
7,MRPL27 (UniProt Q9P0M9),-0.046 (inactive)
8,METTL2A (UniProt Q96IZ6),-0.004 (inactive)
9,LY6E (UniProt Q16553),-0.046 (inactive)
10,MAP4K4 isoform 6 (UniProt O95819),0.063 (inactive)
11,MEGF8 (UniProt Q7Z7M0),-0.022 (inactive)
12,MDM2 isoform 11 (UniProt Q00987),-0.092 (inactive)
13,KIF21A (UniProt H0YI78),0.02 (inactive)
14,MME (UniProt P08473),0.041 (inactive)
15,METTL21A (UniProt Q8WXB1),-0.069 (inactive)
16,LEPROT (UniProt O15243),-0.009 (inactive)
